Laboratory results as given in PubChem BioAssay AID1347172 (National Center for Advancing Translational Sciences (NCATS), 2019).
Inconclusive results are not listed. Where a call stands in place of a potency, no number is given. The source made the active and inactive calls. Calls come from the whole dose curve; as a rule, active = well fitted inhibition curve with a large enough effect; inconclusive = small, poorly fitted or top-dose-only effect; inactive = flat fitted curve, though single readings scatter.

Experiment: Secondary qRT-PCR qHTS assay for selected Zika virus inhibitors
Details: Vero cells ZIKV infection, NS5 RNA qRT-PCR, 24 h; series mostly up to 32.6 µM
From the text: Assay Submitters (PI): Avindra Nath, Ph.D., National Institute of Neurological Disorders and Stroke (NINDS), Bethesda, MD Radhakrishnan Padmanabhan, Ph.D., Georgetown University (GU), Washington D.C. Zika Virus causes congenital defects, including microcephaly and is associated with Guillain-Barre syndrome, eningoencephalitis and myelitis in infected adult. […] Using a target-based approach, we hope to establish a screening paradigm to uncover novel, cell-active NS2B-NS3 protease (Zika Virus) specific inhibitors from NCATS' collection of small molecules using qHTS. […] Four assay panel was created to identify potential Zika Virus inhibitors. Namely, (1) GU unlinked NS2B-NS3 AMC tagged protease qHTS, (2) GU unlinked NS2B-NS3 Rhodamine tagged protease qHTS, (3) NINDS linked NS2B-NS3 AMC tagged protease qHTS, (4) NINDS linked NS2B-NS3 Rhodamine tagged protease qHTS. Inhibitors of the Zika virus primary screens are confirmed using qRT-PCR secondary assays, qRT-PCR mCherry orthogonal assay, and qRT-PCR viability counterscreen. Early Translation Branch (ETB) National Center for Advancing Translational Sciences (NCATS), Rockville, MD National Institute of Health (NIH), Bethesda, Maryland
384-well ZIKV qRT-PCR Assay: Vero cells were treated with the indicated compounds at different concentrations, infected with ZIKV (MOI=1) and incubated at 37 degrees C for 3 hours to permit virus invasion. After 3 hr, supernatant was removed, and cells were washed once to remove extracellular virus. After a further 21 hr incubation, infected cells were washed three times with cold PBS (4 degrees C). Plates were then process using the TaqmanGene Expression Cells-to-Ct Kit (ThermoFisher Scientific) following the manufactures protocol. Primers directed to the NS5 sequence (F-[…]; R-GCTCGGCCAATCAGTTCA) along with Taqman probe (FAM-[…]-BHQ; Biosearch Technologies) were used to quantify drug inhibition of viral load. Reactions were run at initial 95 degrees C for 10 min, then 40 cycles of 95 degrees C for 20 sec and 60 degrees C for 40 sec using a LightCycler 480 (Roche). Relative viral copy numbers were generated by normalizing to cells treated with vehicle.

SMILES	Potency	activity change, negative = inhibition
CO[C@H]1C[C@@H](O[C@@H]2/C(C)=C/C[C@@H]3C[C@@H](C[C@]4(CC[C@H](C)[C@@H](C5CCCCC5)O4)O3)OC(=O)[C@@H]3C=C(C)/C(=N/O)[C@H]4OC/C(=C\C=C\[C@@H]2C)[C@]43O)O[C@@H](C)[C@H]1O	3.98 µM (active)	
CC(=O)OC12CC(C)C(OC(=O)c3ccccc3)C1/C=C(/C)C(OC(=O)c1ccccc1)CC(=O)C(C)(C)/C=C/C(C)C2=O (stereo not given)	inactive	
Nc1ccn([C@@H]2O[C@H](CO)[C@@H](O)C2(F)F)c(=O)n1	inactive	
CN(C)[C@@H]1C(=O)C(C(N)=O)=C(O)[C@@]2(O)C(=O)C3=C(O)c4c(O)ccc(Cl)c4[C@@H](O)[C@H]3C[C@@H]12	inactive	
Oc1c(Cl)cc(Cl)c(Cl)c1Cc1c(O)c(Cl)cc(Cl)c1Cl	35.5 µM (active)	
Cc1ccc2[nH]c(=O)c(C3=NN(C(=O)CCC(=O)O)C(c4ccc(Br)cc4)C3)c(-c3ccccc3)c2c1 (stereo not given)	inactive	
O=C(O)c1ccc(-n2nc(-c3ccccc3O)nc2-c2ccccc2O)cc1	inactive	
CC(Oc1ccccc1)C(=O)Nc1ccc(C(=O)OCc2cc(=O)n3nc(C4CC4)sc3n2)cc1 (stereo not given)	inactive	
CC(C)c1cccc2c(-c3ccccc3)cc(-c3ccc(-c4ccc(C(=O)O)cc4)[nH]3)nc12	10 µM (active)	
Cc1nc(C2CCCCC2)c(-c2ccc(S(N)(=O)=O)c(F)c2)o1	inactive	
O=C(O)c1cccc(-c2ccc(-c3cn(C(=O)N4CCCCC4Cc4ccccc4)nn3)cc2)c1 (stereo not given)	inactive	
CC(C)c1ccc2c(c1)c(SC(C)(C)C)c(CC(C)(C)C(=O)O)n2Cc1ccc(Cl)cc1	10 µM (active)	
O=C(O)c1ccc(S(=O)(=O)N(Cc2ccc(OC(F)(F)F)cc2)c2ncc(C(F)(F)F)cc2Cl)cc1	inactive	
CC(C)(O)c1ccccc1CC[C@@H](SCC1(CC(=O)O)CC1)c1cccc(/C=C/c2ccc3ccc(Cl)cc3n2)c1	inactive	
C=C1c2cccc(O)c2C(O)=C2C(=O)[C@]3(O)C(O)=C(C(N)=O)C(=O)[C@@H](N(C)C)[C@@H]3[C@@H](O)[C@H]12	inactive	
O=C(O)C1(Cc2cccc(Nc3nccs3)n2)CCC(Oc2cccc(Cl)c2F)CC1 (stereo not given)	inactive	
O=C(O)c1c(Sc2ccccc2)c2cc(Cl)ccc2n1Cc1ccc(Cl)cc1	inactive	
COc1ccc(NS(=O)(=O)c2ccc(NS(=O)(=O)c3ccc4c(c3)OCCO4)cc2)cc1	inactive	
CCCCCCCOc1cc2c(cc1/C(C)=C/c1ccc(C(=O)O)cc1)C(C)(C)CCS2(=O)=O	14.1 µM (active)	
COc1ccccc1-c1cccc(-c2c(O)c3cc(C#N)c(Cl)cc3[nH]c2=O)c1	inactive	

SMILES	Potency	activity change, negative = inhibition
CC(=O)Nc1ccc([C@H](C)C(=O)Nc2ncc(C(C)C)s2)cc1	inactive	
CC(C)c1onc(-c2c(Cl)cccc2Cl)c1COc1ccc(/C=C/c2cccc(C(=O)O)c2)c(Cl)c1	11.2 µM (active)	
CN(C)[C@@H]1C(=O)C(C(N)=O)=C(O)[C@@]2(O)C(=O)C3=C(O)c4c(O)cccc4C[C@H]3C[C@@H]12	inactive	
O=C(O)c1ccc(O)c2ncc(N3CCCN(CCc4cccc5ccccc45)CC3)cc12	inactive	
N#Cc1ccc(N2N=C3c4ccc(C(=O)O)cc4CC[C@@H]3[C@@H]2C2CCCC2)cc1Cl	inactive	
CCOc1ccc(-c2cc(NC(=O)c3c(F)cccc3F)c(C(=O)O)s2)cc1	inactive	
CC[C@H](C)[C@H]1O[C@]2(CC[C@@H]1C)C[C@@H]1C[C@@H](C/C=C(\C)[C@@H](O[C@H]3C[C@H](OC)[C@@H](O[C@H]4C[C@H](OC)[C@@H](O)[C@H](C)O4)[C@H](C)O3)[C@@H](C)/C=C/C=C3\CO[C@@H]4[C@H](O)C(C)=C[C@@H](C(=O)O1)[C@]34O)O2	3.98 µM (active)	
CC(C)c1cc(C(C)C)c(CC(=O)NS(=O)(=O)Oc2c(C(C)C)cccc2C(C)C)c(C(C)C)c1	10 µM (active)	
COc1cc(/C=C/c2ccccc2)c(C(=O)O)c(O)c1CC=C(C)C	inactive	
Oc1cc2ccccc2c2ccccc12	22.4 µM (active)	
CC1(C)CCC(C)(C)c2cc3c(cc21)Sc1ccccc1N=C3c1ccc(C(=O)O)cc1	inactive	
CCc1oc2ccccc2c1C(=O)c1cc(Br)c(O)c(Br)c1	inactive	
CC(=O)O[C@@H]1C[C@]2(C)[C@@]3(CCC4[C@@]5(C)CC[C@H](O[C@@H]6O[C@H](C(=O)O)[C@@H](O)[C@H](O[C@@H]7O[C@H](CO)[C@H](O)[C@H](O)[C@H]7O[C@@H]7O[C@@H](C)[C@H](O)[C@@H](O)[C@H]7O[C@@H]7OC[C@](O)(CO)[C@H]7O)[C@H]6O[C@@H]6O[C@H](CO)[C@H](O)[C@H](O)[C@H]6O)C(C)(C)C5CC[C@]42C)O[C@@H](O)[C@]12C3CC(C)(C)[C@@H](OC(=O)/C=C/c1ccc(O)c(O)c1)[C@@H]2OC(=O)/C=C/c1ccccc1 (stereo not given in full)		-6.06% [at 6.77 µM] (inactive)
CN(Cc1ccc(C(=O)O)cc1)c1ccc(OCc2c(-c3c(Cl)cccc3Cl)noc2C2CC2)nc1C(F)(F)F	14.1 µM (active)	
CC(=O)N1c2ccc(-c3ccc(C(=O)O)cc3)cc2C(Nc2ccc(Cl)cc2)CC1C (stereo not given)	inactive	
O=S(=O)(Nc1cc(Cl)c(Oc2cnc3ccccc3c2)c(Cl)c1)c1ccc(Cl)cc1Cl	22.4 µM (active)	
CCOC(=O)c1ccc(NC(=O)CSc2nc(-c3ccc(F)cc3)cc(C(F)(F)F)c2C#N)cc1	inactive	
CCOc1c2c(c(OCC)c3ccccc13)C(=O)N(c1ccc(CC(=O)NS(=O)(=O)c3ccccc3)cc1)C2	inactive	
O=S(=O)(O)c1ccc2cc(N=Nc3cc(S(=O)(=O)O)c4cccnc4c3O)ccc2c1	inactive	
Cc1ccc([C@@H]2CC=C(C(=O)O)[C@H](c3ccc(C(C)(C)C)cc3)N2S(=O)(=O)c2ccc(C)cc2)cc1	inactive	
